Bioassay records (PubChem BioAssay)
KB-3-1 cytotox: qHTS assay for MDR1-selective chemotherapeutics: Primary screen using the parental adenocarcinoma cell KB-3-1 | 1.4% of 400,000 active | Potency, µM (series often up to 46.1 µM), actives largely listed as cytotoxic | KB-3-1 viability, CellTiter-Glo ATP luminescence, 72 h; further: nearly all actives have a fitted effect of over 60% in size
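Cytotoxicity in the drug-sensitive parental line KB-3-1 was scored as loss of CellTiter-Glo luminescence following 72 h incubation with compound. Values come from curve fitting of normalized concentration-response data.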
TDP1 cell CPT: qHTS for Inhibitors of human tyrosyl-DNA phosphodiesterase 1 (TDP1): qHTS in cells in presence of CPT; chicken DT40 Tdp1-/-;hTDP1 cells + 20 nM CPT, ATP luminescence, 48 h; Potency, µM (highest dose often 46.2 µM), usual class: inhibitors; 12% of 420,000 active; AID 686979, 2013; further: nearly all actives have a fitted effect of over 55% in size
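Chicken DT40 Tdp1-/- cells complemented with human TDP1, 400 cells/well, exposed to compounds plus 20 nM camptothecin for at least 48 h at 37 C; viability read as ATP content by CellTiter-Glo luminescence.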
HT1080NT lethal: qHTS for induction of synthetic lethality in tumor cells producing 2HG: qHTS for the HT-1080-NT fibrosarcoma cell line; Potency, µM (series often up to 46.1 µM), most hits filed as cytotoxic; 1.6% of 360,000 active; HT-1080-NT fibrosarcoma viability, CellTiter-Glo ATP luminescence, 48 h;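 further: NT is the 2HG producing partner of a matched IDH1 knockdown line; nearly all actives have a fitted effect of over 55% in size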
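Toxicity toward the 2HG-producing NT line was scored as %Activity, normalised to DMSO and no-cell wells, from CellTiter-Glo luminescence after 48 hours' treatment.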
HT1080 IDH1KD tx: qHTS for induction of synthetic lethality in tumor cells producing 2HG: qHTS for the HT-1080-IDH1KD cell line. 2% of 360,000 active. Potency, µM (highest dose often 46.1 µM), most hits filed as cytotoxic. HT-1080 IDH1 knockdown viability, ATP luminescence, 48 h. AID 686971, 2013
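Knockdown cells (IDH1KD HT-1080) received compounds 2 h after plating at 750 cells/well and were kept 48 h at 37 °C in 5% FBS RPMI. A CellTiter-Glo luminescence read gave % activity for curve fitting.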
KB-V1 cytotox: qHTS assay for MDR1-selective chemotherapeutics: Primary screen using the drug-selected MDR subline cells KB-V1. KB-V1 MDR cells viability, CellTiter-Glo, 72 h. Potency, µM (titrated, usually from 46.1 µM), most hits filed as cytotoxic. 3.4% of 400,000 active; further: nearly all actives have a fitted effect of over 60% in size
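Potencies derive from concentration-effect curves fitted to normalized luminescence (CellTiter-Glo) of KB-V1 cells treated for 72 h at 37 degrees C in phenol-red-free DMEM containing 10% FBS.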
TDP1 cell noCPT: qHTS for Inhibitors of human tyrosyl-DNA phosphodiesterase 1 (TDP1): qHTS in cells in absence of CPT; DT40 Tdp1-/- hTDP1 cells, no CPT, ATP luminescence, 48 h; Potency, µM (top dose mostly 46.2 µM), actives largely listed as inhibitors; 15% of 420,000 active; AID 686978, 2013; further: nearly all actives have a fitted effect of over 55% in size
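Chicken DT40 Tdp1-/- cells complemented with human TDP1, screened without camptothecin (DMSO vehicle only), 400 cells/well. Compounds pin-transferred, cells incubated at 37 °C for at least 48 hr. Growth read as ATP-dependent luminescence (CellTiter-Glo, 30 min at RT).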
Large screens that a line does not name were inactive. An excerpt weighted towards active compounds, which were near 19% of everything screened. The call rests on the fitted dose curve; in most records, active means well fitted curve in the direction sought with a large enough effect; inconclusive means small, poorly fitted or top-dose-only effect, or another doubt; inactive means no such curve, though single readings can be large; an effect the other way counts as inactive or inconclusive.

CCCn1c(C(C)Nc2nc(-c3cc(Cl)c(N)c(Cl)c3)cs2)nc2cc(Cl)c(N3CCCCC3)cc21 (stereo unspecified)	TDP1 cell CPT 18µM, TDP1 cell noCPT inconclusive
CCOc1ccc(-c2ncncc2-c2ccccc2OC)c(O)c1	KB-3-1 cytotox inconclusive, TDP1 cell CPT 13µM, KB-V1 cytotox inconclusive, TDP1 cell noCPT 23µM
CCOc1ccc(N2C(=O)CC(NC3CCN(C(=O)c4cccs4)CC3)C2=O)cc1 (stereo unspecified)	none
CCn1c(SCC(=O)c2ccccc2)nnc1-c1cccs1	KB-V1 cytotox inconclusive
O=C(Cn1c(=O)n(Cc2ccco2)c(=O)c2oc3ccccc3c21)Nc1ccc(F)cc1F	TDP1 cell CPT inconclusive, TDP1 cell noCPT inconclusive (no result: HT1080NT lethal, HT1080 IDH1KD tx)
CCOc1ccc(S(=O)(=O)NCCC(=O)N2CC=C(c3ccccc3)CC2)cc1	KB-3-1 cytotox 13µM, TDP1 cell CPT inconclusive, KB-V1 cytotox inconclusive, TDP1 cell noCPT 12µM
CN1CCN(C(=O)c2cnn(-c3ccccc3)c2C2CCN(C(=O)OC(C)(C)C)CC2)CC1	none (no result: HT1080NT lethal, HT1080 IDH1KD tx)
O=C(NNCc1ccccc1)c1ccccn1	none
CCCNC(=O)c1nnsc1S(=O)c1ccc(Cl)cc1 (stereo unspecified)	KB-3-1 cytotox inconclusive, TDP1 cell CPT 0.411µM, HT1080NT lethal 18.4µM, HT1080 IDH1KD tx 16.4µM, TDP1 cell noCPT 0.517µM
CCC/C(O)=C1\C(=O)CC(c2ccccc2)CC1=NCCc1c(C)[nH]c2ccc(C)cc12 (stereo unspecified)	TDP1 cell CPT 18µM, TDP1 cell noCPT inconclusive
COc1ccccc1N(Cc1cc(=O)[nH]c2ccccc12)C(=O)c1cccc([N+](=O)[O-])c1	TDP1 cell CPT 21µM, TDP1 cell noCPT inconclusive
COc1cccc(C(C)(O)c2nc(-c3ccc(OC)c(OC)c3)cs2)c1 (stereo unspecified)	TDP1 cell CPT inconclusive, HT1080 IDH1KD tx inconclusive, TDP1 cell noCPT inconclusive
Cc1cccc(N2C(=O)N(CC(=O)C(C)(C)C)c3ccccc3S2(=O)=O)c1C	TDP1 cell CPT 15µM, TDP1 cell noCPT 13µM (no result: HT1080NT lethal, HT1080 IDH1KD tx)
Cc1[nH]n(-c2ccccc2)c(=O)c1N=Nc1nccs1	TDP1 cell CPT 18.4µM, HT1080NT lethal 11.2µM, HT1080 IDH1KD tx 3.98µM, KB-V1 cytotox inconclusive, TDP1 cell noCPT 23.1µM
COc1cccc(NC(=O)CN(C)CC(=O)c2c(C)[nH]c3ccccc23)c1	TDP1 cell CPT inconclusive, TDP1 cell noCPT inconclusive
CC(=O)/C(N=Nc1cccc(C(F)(F)F)c1)=C(\C)O	none
CCN(CC)S(=O)(=O)c1ccc2c(c1)N(CC(=O)N1CCCC1)C(=O)CO2	none
CCC1Oc2ccc(C)cc2N(CC(=O)N2CCN(c3ccc(F)cc3)CC2)C1=O (stereo unspecified)	TDP1 cell CPT 21µM, TDP1 cell noCPT 18µM
C[C@@H]1CN([C@@H](C)CO)C(=O)CCCn2nncc2CO[C@H]1CN(C)S(=O)(=O)c1cn(C)cn1	KB-3-1 cytotox inconclusive
CC(C)CCn1c(=O)c2sccc2n2c(CCCC(=O)N3CCN(c4ccccn4)CC3)nnc12	TDP1 cell CPT inconclusive
COc1ccc(OCCN2CCC(C(=O)NC(c3ccc(OC)cc3)c3ccccn3)CC2)cc1 (stereo unspecified)	none
Cc1ccc(NS(=O)(=O)c2ccc(NC(=O)C3CC3)cc2)cc1C	TDP1 cell CPT 18µM, HT1080 IDH1KD tx inconclusive, TDP1 cell noCPT inconclusive
CCN(CC)S(=O)(=O)c1ccc2c(c1)nc(CCC(=O)Nc1cccc(C(F)(F)F)c1)n2CC	TDP1 cell CPT 29.1µM, TDP1 cell noCPT inconclusive
CN1OC[C@@H]2CN(C(=O)CCc3ccccc3)[C@H](c3cccc(N4CCOCC4)c3)C[C@@H]21	KB-3-1 cytotox inconclusive
O=C(N/N=C/C(Br)=C/c1ccccc1)NC1CCCCC1	TDP1 cell CPT 9.2µM, HT1080NT lethal inconclusive, HT1080 IDH1KD tx inconclusive, TDP1 cell noCPT 15µM
CN(C)c1ccc(/C=C/c2ccc3cc(N(C)C)ccc3n2)cc1	TDP1 cell CPT 13µM, KB-V1 cytotox inconclusive, TDP1 cell noCPT inconclusive (no result: HT1080NT lethal, HT1080 IDH1KD tx)
